Source: PubChem BioAssay AID1578 (Sanford-Burnham Center for Chemical Genomics, 2009)
Screen size: about 290,000 compounds; about 3,000 (1%) were called active. Cut-off read from the data, not from the text of the source: active = inhibition mostly above about 36% (no sharp cut-off); inactive = mostly below about 34%. The sample as a whole holds a higher share of actives than the screen did.

Assay: NOD1 signaling inhibitors, primary screen, cell-based, luminescence, uHTS (AID 1578);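 note: HEK-293T reporter cells stimulated with the NOD1 agonist gamma-tri-DAP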
Details: NOD1-driven NF-kB luciferase reporter cells, at 4 µM, active compounds read high
With `CCc1nc(NCc2ccc3c(c2)OCO3)c2oc3ccccc3c2n1` the inhibition was 23.2% (inactive). With `COc1ccc(OC)c(/C=N\NC(=O)c2c(C)nc3cc(C)ccn23)c1` the inhibition was -8.5% (inactive). For `O=C(CSc1nnc(-c2ccccc2)n1-c1ccccc1)c1cccs1`, the inhibition was -1.9% (inactive). With `Cc1ccc(-n2c(-c3ccccc3)c[n+]3c2CCc2ccccc2-3)c(C)c1` the inhibition was 66% (active). For `COc1ccc(C(=O)N2CCC(C(=O)Nc3ccc4c(c3)OCCO4)CC2)cc1`, the inhibition was -5.6% (inactive). In the case of `N#Cc1c(-c2ccccc2)nc(SCc2cccc(Cl)c2)[nH]c1=O`, the inhibition is reported as 18.9% (inactive). With `CN(C)C(=O)CN1C(=O)NC2(CCCc3ccccc32)C1=O` (configuration not stated) the inhibition was -1.9% (inactive). For `CC(C)(C)c1ccc(C(=O)NC(=S)NCc2ccco2)cc1`, the inhibition was -11% (inactive). For `Cc1ccc(CSc2nc3ccsc3c(=O)n2Cc2ccccn2)cc1`, the inhibition was -0.8% (inactive). With `Cc1ccc2[nH]c(C)c(/C=C/c3cc[n+](C)cc3)c2c1` the inhibition was 5.6% (inactive). With `CCOc1ccc(/C(O)=C2/C(=O)C(=O)N(c3ncccn3)C2c2ccc(C)cc2)cc1` (configuration not stated) the inhibition was -0.8% (inactive). In the case of `Cc1ccc(C2=NN(C(=O)CCC(=O)O)C(c3cccs3)C2)cc1` (configuration not stated), the inhibition is reported as -4.3% (inactive). For `COC(=O)c1sc(NC(=O)CSc2nc3cccnc3n2C)nc1C`, the inhibition was -10.6% (inactive). For `O=C(Cc1ccc(Cl)cc1Cl)Nc1cccc(S(=O)(=O)Nc2ccccc2F)c1`, the inhibition was -7.5% (inactive). In the case of `CCCCC(c1nnnn1CC1CCCO1)N1CCN(c2ccccc2)CC1` (configuration not stated), the inhibition is reported as -34.5% (inactive). With `Cc1cc(CNC(=O)c2cccc([N+](=O)[O-])c2C)c2ccccc2n1` the inhibition was 2.7% (inactive). With `CN(CCCCCCCCC(=O)/C=N/O)Cc1ccccc1` the inhibition was -3.1% (inactive). In the case of `CNc1nc2ccccc2n1N`, the inhibition is reported as 47% (inactive). With `O=[N+]([O-])c1ccc(Nc2ccccc2)c2nonc12` the inhibition was -7.4% (inactive). With `O=C(CN1CCN(c2ccc(F)cc2)CC1)Nc1cc(C(F)(F)F)ccc1Cl` the inhibition was -11.8% (inactive). In the case of `CNc1ccccc1C(=O)OC(C)C(=O)Nc1ccc(Cl)cn1` (configuration not stated), the inhibition is reported as 54.3% (active). For `CC(C)(C)N1C(=O)[C@H]2[C@@H](c3ccc(Br)cc3)N3C(=O)N(c4cccc(Br)c4)C(=O)[C@@]3(Cc3ccccc3)[C@H]2C1=O`, the inhibition was -11.7% (inactive). In the case of `COc1ccc(OC(C)C(=O)N2CCCc3ccccc32)cc1` (configuration not stated), the inhibition is reported as -45.6% (inactive). In the case of `CCOC(=O)C1(Cc2cccc(OC)c2)CCCN(C(=O)CCc2cccnc2)C1` (configuration not stated), the inhibition is reported as -50.3% (inactive). For `COc1ccccc1NS(=O)(=O)c1cc(NC(=O)c2cc3ccccc3oc2=O)ccc1C`, the inhibition was 42.3% (inactive). In the case of `Cc1cc(OCC(=O)NCCN2CCOCC2)cc(C)c1Br`, the inhibition is reported as -62.5% (inactive). With `O=C(Nc1cccc(Cl)c1)Nc1nnc(CSCCOc2ccc(Cl)cc2)s1` the inhibition was 67.8% (active). For `COc1ccc(O)c(C2(O)C(=O)c3ccccc3C2=O)c1`, the inhibition was 0.1% (inactive). With `O=C(COC(=O)c1ccc[nH]c1=O)NCCc1ccc(Cl)cc1Cl` the inhibition was -4.3% (inactive). With `COc1ccc(OCC(O)CNC2CCCC2)cc1` (configuration not stated) the inhibition was 5.8% (inactive). With `CCc1ccc2c(c1)C1(NN=C(c3ccc(C)cc3)S1)C(=O)N2` (configuration not stated) the inhibition was 15.2% (inactive). In the case of `CCOC(=O)c1cnc(Nc2nc3ccccc3o2)nc1CSC(=S)N(CC)CC`, the inhibition is reported as -23% (inactive). With `O=C(Cc1ccccc1)N/N=C/c1cc(Br)cs1` the inhibition was 1.2% (inactive). In the case of `Cc1ccc(C(O)c2nc3ccccc3n2C)cc1` (configuration not stated), the inhibition is reported as -7.9% (inactive). With `CCCC(=O)NC(C)c1nc2ccccc2n1C(C)C` (configuration not stated) the inhibition was -2.5% (inactive). With `O=C(CSc1nc2ccccc2c(=O)n1CCCN1CCOCC1)c1c[nH]c2ccccc12` the inhibition was 41% (inactive). In the case of `Cn1nnc2cc(NC(=O)Nc3cccc(C(F)(F)F)c3)ccc21`, the inhibition is reported as -5.1% (inactive). With `COc1ccccc1Oc1ccnc2cc(Cl)ccc12` the inhibition was 27.5% (inactive). For `Cc1n[nH]c(C)c1CCCCOc1ccc([N+](=O)[O-])cc1`, the inhibition was -1.4% (inactive). In the case of `COc1cc(COc2ccc3c(C)c(CCC(=O)O)c(=O)oc3c2)cc(OC)c1OC`, the inhibition is reported as -4.2% (inactive). With `O=C(O)CSc1nnc(CSc2nc3ccccc3s2)n1-c1ccccc1` the inhibition was -26.6% (inactive). For `CCOc1ccc(C(=O)N/N=C(\c2ccccc2)c2ccccn2)cc1`, the inhibition was 63.3% (inactive). For `CC(C)(C)c1ccc(Cn2c(=O)cnc3ccccc32)cc1`, the inhibition was 48.9% (active). In the case of `CCC(C(=O)OC(C)C(=O)Nc1ccc(Cl)cn1)c1ccccc1` (configuration not stated), the inhibition is reported as -32.2% (inactive). In the case of `CC1(C)Cc2ccccc2-c2nc3n(c(=O)c21)CCCS3`, the inhibition is reported as 44.3% (active). For `COc1cc(/C=N/Nc2ccccn2)cc(OC)c1O`, the inhibition was 46.4% (active). For `CCOC(=O)N/N=C/c1cn(CCCOc2ccc(C)cc2)c2ccccc12`, the inhibition was 31.1% (inactive). In the case of `C#CC(=O)N(c1ccc(OC)c(OC)c1)C(C(=O)NC1CCCC1)c1cccs1` (configuration not stated), the inhibition is reported as 79.9% (active). In the case of `Nc1nnnn1/N=C/C(Br)=C/c1ccccc1`, the inhibition is reported as 95.9% (active). With `CCOC(=O)c1c(C)[nH]c(C(=O)CSc2nc(C)cc(C)n2)c1C` the inhibition was -15.5% (inactive). For `CCn1c(=O)c([N+](=O)[O-])c(N2CCSCC2)c2ccccc21`, the inhibition was 8.8% (inactive). In the case of `CSc1ccccc1NC(=O)C1=CC(c2cccs2)=NS(=O)(=O)N1C`, the inhibition is reported as 3.3% (inactive). For `CCc1ccc(N(CC(=O)NC2CCCCC2)S(=O)(=O)c2c(C)noc2C)cc1`, the inhibition was -14.8% (inactive). In the case of `CCn1c(=O)c(C(=O)Nc2ccsc2C(=O)OC)c(O)c2ccccc21`, the inhibition is reported as -28.8% (inactive). In the case of `O=C(/C=C/c1ccccc1)Nc1sc2c(c1C(=O)O)CCC2`, the inhibition is reported as -2.6% (inactive). In the case of `O=C(Nc1ccc(F)cc1F)c1ccc2ncsc2c1`, the inhibition is reported as -38% (inactive). In the case of `Cc1nc(NC(=O)/C=C/c2ccccc2)n[nH]1`, the inhibition is reported as 51.1% (inactive). In the case of `Cc1cccc(Cc2cnc(NC(=O)c3ccc(C)o3)s2)c1`, the inhibition is reported as -34.8% (inactive). In the case of `COCCN(Cc1cc2cc(C)ccc2n2nnnc12)C(=S)Nc1ccc(C)cc1`, the inhibition is reported as 10.5% (inactive). For `Nc1ccccc1Nc1cc(-c2ccccc2)nn1-c1ccccc1`, the inhibition was -20.6% (inactive). In the case of `O=C(N/N=C/c1ccc(OC(F)F)cc1)c1ccc(CSc2nc3ccccc3[nH]2)cc1`, the inhibition is reported as -27.9% (inactive). For `CCN1C(=O)S/C(=C/c2ccc(Sc3nc4ccccc4[nH]3)o2)C1=O`, the inhibition was 38.6% (inactive).
